Test results reported in PubChem BioAssay (NCI).
Where “and” joins values, the source holds several entries; their conditions need not be identical. Equal values may be shown once. Compounds without any hit were thinned out: in the full panel of roughly 79,000, 15% have a hit. No stated cut-off is given here; in the data, active means growth inhibition above about 70%; inactive means the rest.

What was measured:
[1] = NCI Yeast Anticancer Drug Screen. Data for the rad50 strain (AID 155);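 further: 0% = growth of vehicle-only cultures of the same strain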; conditions: S. cerevisiae rad50 strain growth inhibition, stronger effect = higher value; at 50.0 µM unless noted
Outline: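 Relative growth inhibition (compound vs vehicle) was measured in yeast with a defined repair-gene alteration.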

[2] = NCI Yeast Anticancer Drug Screen. Data for the mec2-1 strain (AID 157); conditions: S. cerevisiae mec2-1 strain, stronger effect = higher value; at 50.0 µM unless noted
Outline: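 Yeast mec2-1 mutant treated with compound. Readout: growth inhibition vs vehicle controls.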

[3] = NCI Yeast Anticancer Drug Screen. Data for the sgs1 mgt1 strain (AID 161);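 further: 0% = growth of cultures given vehicle only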; conditions: S. cerevisiae sgs1 mgt1 strain, stronger effect = higher value; at 50.0 µM unless noted
Outline: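 Read-out: growth inhibition vs vehicle controls. Cells: mutant yeast strain deficient in DNA damage repair.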

[4] = NCI Yeast Anticancer Drug Screen. Data for the cln2 rad14 strain (AID 165);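 further: 0% = growth equal to vehicle treated cultures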; conditions: S. cerevisiae cln2 rad14 strain, stronger effect = higher value; at 50.0 µM unless noted
Outline: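 cln2 rad14 yeast strain; compound exposure; growth inhibition read vs vehicle controls.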

[5] = NCI Yeast Anticancer Drug Screen. Data for the bub3 strain (AID 167); conditions: S. cerevisiae bub3 mutant strain, stronger effect = higher value; at 50.0 µM unless noted
Outline: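 Screening used yeast with an engineered genetic alteration affecting cell cycle control. Compound-exposed cultures were compared with vehicle cultures, and reduced growth was taken as inhibition.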

[6] = NCI Yeast Anticancer Drug Screen. Data for the mlh1 rad18 strain (AID 175); conditions: S. cerevisiae mlh1 rad18 strain growth inhibition, stronger effect = higher value; at 50.0 µM unless noted
Outline: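 Yeast w/ defined DNA-repair lesions; compound exposure; growth vs vehicle controls → % inhibition.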

Measured: growth inhibition

C=C[C@]1(C)C=C2CC[C@@H]3[C@](C)(CCC[C@@]3(C)C(=O)O)[C@H]2CC1
inactive: [1] 14.5% | [2] 8.7% | [3] 13.8% | [4] -9.05% | [5] -1.9% | [6] 29.8%

Cc1c2cc[n+](C)c(C)c2cc2c1[nH]c1ccccc12
inactive: [1] 64.8% | [2] 19.8% | [3] 34.1% | [4] 12.8% | [5] 22.4% | [6] 37.8%

O.O.O=S(=O)(O)C(F)(F)F.[NH2-].[NH2-].[NH2-].[NH2-].[Ru+3]
inactive: [1] -17.8% | [2] 1.8% | [3] -27% | [4] -16.9% | [5] -27.4% | [6] -11.6%

O=C1CCCN(c2ccccc2)N1
inactive: [1] 24.4% | [2] 24.6% | [3] 3.3% | [4] 5.1% | [5] 31.9% | [6] -3.8%

[N-]=[N+]=CC(=O)C1OC12C1CC3CC(C1)CC2C3 (configuration not stated)
inactive: [1] -9.2% | [2] -5.85% | [3] 2.45% | [4] -6.25% | [5] 5.2% | [6] 4.55%

Cc1ccc(S(=O)(=O)OC2CCN(C)CC2)cc1
inactive: [1] 36.5% | [2] 6.75% | [3] 15.8% | [4] 9.6% | [5] 43.2% | [6] 30.1%

Cc1ncc(CN=Cc2ccc(Cl)cc2)c(N)n1
inactive: [1] 9.8% | [2] 17% | [3] -9.45% | [4] -12% | [5] 8.9% | [6] 13.2%

Cc1ccc(C(=O)CC(Sc2ccccc2N)c2c(Cl)cccc2Cl)c(C)c1 (configuration not stated)
inactive: [1] -7.4% | [2] -26.4% | [3] 3.8% | [4] -4.5% | [5] -11.1% | [6] -16.5%

N#Cc1[nH]c(=O)n(-c2ccc([N+](=O)[O-])cc2)c1N
inactive: [1] -29.4% | [2] -59.8% | [3] -25.1% | [4] -1.7% | [5] -12.1% | [6] -39.9%

N#C/C(=C\c1ccc2ccccc2c1)C(=O)c1ccccc1
inactive: [1] 13.7% | [2] -14.3% | [3] -15.3% | [4] 17.8% | [5] -17.7% | [6] -47.7%

C=C1C2CCC(C2)C1(C)CC/C=C(/C)CO (configuration not stated) (tested in a mixture with another compound)
inactive: [1] 34.4% and 47.7% | [2] 9.65% and 7.15% | [3] 33.2% and 41.6% | [4] 20.2% and 7.3% | [5] 35.5% and 19.8% | [6] 16.4% and 26.4%

CN(C)c1ccccc1C(=O)N/N=C\c1ccc(-c2ccccc2)cc1
inactive: [1] 7.05% | [2] 4.95% | [3] 0.6% | [4] 12.3% | [5] 0.35% | [6] 19.6%

NC(=S)Cc1ccncc1
inactive: [1] 12.8% | [2] 6.15% | [3] 3.45% | [4] 1.15% | [5] 5.55% | [6] 2.65%

C1C2OC2CC2OC12 (configuration not stated)
inactive: [1] -13.4% | [2] -9.35% | [3] -1.2% | [4] 55.8% | [5] -1.05% | [6] -4.25%

CCOC(C)=Nc1cc(OC)cc2c1NC(=O)CCS2
inactive: [1] -28.9% | [2] -20.1% | [3] -36.6% | [4] -50% | [5] 5.6% | [6] -40.2%

COC1=CC(=O)C2CC=CC(CC(=O)O)C2(C)C1=O (configuration not stated)
inactive: [1] -0.95% | [2] -2.4% | [3] -0.35% | [4] -21.9% | [5] 7.3% | [6] 4.5%

NCCNCCNCCN
inactive: [1] -12.4% and -8.1% | [2] -7.65% and -20.7% | [3] 3.1% | [4] -28.9% | [5] -5.35% | [6] -19.4% and 29.1%

CC1=C2CC(C)(C)CC(=O)C2(C)CCC1=O (configuration not stated)
inactive: [1] 4.2% | [2] -6.55% | [3] 11.9% | [4] 25.6% | [5] -2.85% | [6] 27.8%

COC1OC(COS(=O)(=O)c2ccc(C)cc2)C(OS(=O)(=O)c2ccc(C)cc2)C(OS(=O)(=O)c2ccc(C)cc2)C1OS(=O)(=O)c1ccc(C)cc1 (configuration not stated)
inactive: [1] -7.45% | [2] -16.5% | [3] -11.7% | [4] -8.6% | [5] 0.75% | [6] 18.6%

C=C1CCCC(C)(C)[C@@H]1CC/C(C)=C/Cn1c2cccc(=O)c-2nc2ccccc21
inactive: [1] 12.8% | [2] 6.75% | [3] 2.15% | [4] 2.4% | [5] -17.4% | [6] 19.2%

NC(=O)CSCC(N)=O
inactive: [1] 0.75% | [2] -13.9% | [3] 3.45% | [4] 6.05% | [5] -2.75% | [6] 22%

CCCCCCCC/C=C\CCCCCCCC(=O)NC(C)(C)C(=O)O
inactive: [1] -16.2% | [2] -15.7% | [3] -9.5% | [4] 62.6% | [5] 32.2% | [6] -36.4%

CC(=O)NC1=NC(=O)/C(=C/c2ccccc2Cl)N1C
inactive: [1] -45.7% | [2] -53.8% | [3] -10.9% | [4] 8% | [5] -8.85% | [6] 28.6%

COC(=O)N/N=C(/CCCC(=O)Nc1cccc([N+](=O)[O-])c1)C(C#N)c1ccc(CC#N)cc1 (configuration not stated)
inactive: [1] -3.55% | [2] -0.1% | [3] -13.6% | [4] 1.8% | [5] 6.65% | [6] -3.3%

COC(=O)CSc1cc(Cl)c(C)cc1S(=O)(=O)Nc1n[nH]c(N)n1
inactive: [1] -14.2% | [2] -7.5% | [3] -11% | [4] -6.65% | [5] -9.75% | [6] 10.2%

CCCCCCCCCCCC(=O)NCc1ccc(OC(=O)CCCCCCCCCCC)c(OC)c1
inactive: [1] -7.55% | [2] -9.8% | [3] -6.3% | [4] -34.1% | [5] 4.1% | [6] -8.85%

CC(C)Cc1c(C#N)c(C#N)c(N)n1Cc1ccccc1
inactive: [1] 3.05% | [2] 11.4% | [3] -29% | [4] -12% | [5] -22.1% | [6] -36.4%

O=COCCCOCCCOc1ccccc1
inactive: [1] 14.3% | [2] -11.8% | [3] -9.35% | [4] -37.4% | [5] -5.6% | [6] 28.4%

Cc1[nH]c(=S)[nH]c1C
inactive: [1] 4.1% | [2] 9.5% | [3] 12.2% | [4] 10% | [5] 15.7% | [6] 12.6%

NS(=O)(=O)c1ccc(N=Nc2ncccc2O)cc1
inactive: [1] 19.4% | [2] 3.4% | [3] -12.3% | [4] -30.6% | [5] -44% | [6] 20.6%

CCCOC(=O)C1C(=O)CC(c2ccccc2)C1c1ccccc1 (configuration not stated)
inactive: [1] 1.95% | [2] -2.05% | [3] 1.3% | [4] -4.15% | [5] 1.25% | [6] -0.4%

CCC(C)C(NC(=O)C1CSC(C)(C)N1C=O)C(=O)OC1CCCCC1 (configuration not stated)
inactive: [1] 38.9% | [2] -13.2% | [3] 19.1% | [4] -13.2% | [5] -4.9% | [6] 9.55%

CC(C)(C)CNCCO
inactive: [1] -2.45% | [2] -23.4% | [3] -2% | [4] -7.5% | [5] -7.55% | [6] -6.3%

CCOC(=O)Cc1ccc(N(CCO)CCO)cc1
inactive: [1] 5.15% | [2] 7.4% | [3] 22.8% | [4] -0.2% | [5] 12.9% | [6] 5.55%

COc1ccccc1OC(=O)c1ccccc1
inactive: [1] -27.4% | [2] 7.4% | [3] -22.8% | [4] -9.1% | [5] 11.5% | [6] -5.35%

CC(=O)NC1=NC(=O)/C(=C/c2ccc3c(c2)OCO3)N1C
inactive: [1] 4.7% | [2] 2.85% | [3] -3.3% | [4] 3% | [5] 5.5% | [6] 10.9%

Cc1ccc(CC2CC(=O)NC2=O)cc1 (configuration not stated)
inactive: [1] 13.6% | [2] -2.95% | [3] 22.1% | [4] 2.15% | [5] 10.5% | [6] -3.8%
